Outcome data for 30 molecules are collected here from PubChem BioAssay AID504910 (Southern Research Specialized Biocontainment Screening …, 2011).

The nature of this assay: HepG2 cell cytotoxicity, cytotoxicity control, set 4 (AID 504910).

Measured potencies and affinities stand elsewhere. Calls of active or inactive are those of the source. How the calls were made is not given here.

Turning to `O=C(CSc1ccccn1)NC1CCCCC1`, the result was inactive.

Take `COC(=O)C(C)Oc1ccc(Cc2ncc(C(F)(F)F)cc2Cl)cc1` (stereo not given): the result was inactive.

For the molecule `CO[C@H]1/C=C/O[C@@]2(C)Oc3c(C)c(O)c4c(O)c(c(C=NN5CCN(C)CC5)c(O)c4c3C2=O)NC(=O)/C(C)=C\C=C\[C@H](C)[C@H](O)[C@@H](C)[C@@H](O)[C@@H](C)[C@H](OC(C)=O)[C@@H]1C`, the molecule was classed as inactive.

Take `CC(C)NC(=O)CSc1nc2ccccc2c(=O)[nH]1`: the call was inactive.

For `O=C(CSc1nc2ccccc2c(=O)[nH]1)NC1CCCC1`, the molecule was called inactive.

As to `CCOC(=O)CSc1nc(C)c(C)c(=O)[nH]1`, the result was inactive.

On to `O=C(CSc1nc2ccccc2c(=O)[nH]1)NC1CCCCC1`, for which the molecule was called inactive.

Take `Cc1nc(SCC(=O)NC2CCCC2)[nH]c(=O)c1C`: the call was inactive.

`Cc1cc(=O)[nH]c(=S)[nH]1`: the result was inactive.

On to `CN[C@@H]1[C@H](O[C@H]2[C@H](O[C@H]3[C@H](O)[C@@H](O)[C@H](N=C(N)N)[C@@H](O)[C@@H]3N=C(N)N)O[C@@H](C)[C@]2(O)C=O)O[C@@H](CO)[C@H](O)[C@H]1O`, for which the molecule was called inactive.

As for `CC(Sc1nc2ccccc2c(=O)[nH]1)C(=O)NC1CCCCC1` (stereo not given), the call was inactive.

For the molecule `NC(=O)c1cnccn1`, the molecule was classed as inactive.

Consider `CCC(Sc1nc2ccccc2c(=O)[nH]1)C(=O)Nc1cccc(OC)c1` (stereo not given), for which the result was inactive.

Consider `CC[C@@H](CO)NCCN[C@@H](CC)CO`, for which the call was inactive.

For `Cc1nc(SCC(=O)N(C)c2ccccc2)[nH]c(=O)c1C`, the result was inactive.

For `Cc1cc(=O)[nH]c(SCC(=O)NC2CCCCC2)n1`, the result was inactive.

Turning to `NC[C@H]1O[C@H](O[C@H]2[C@H](O)[C@@H](O[C@H]3O[C@H](CO)[C@@H](O)[C@H](N)[C@H]3O)[C@H](N)C[C@@H]2N)[C@H](O)[C@@H](O)[C@@H]1O`, the molecule was called inactive.

Regarding `Cc1nc(SCC(N)=O)[nH]c(=O)c1C`, the result was inactive.

In the case of `COC(=O)C(Nc1nc(SCC(=O)NC2CCCCC2)nc2ccccc12)c1ccccc1` (stereo not given), the call was inactive.

On to `O=c1[nH]c(SCc2ccccc2Cl)nc2c1CCCC2`, for which the result was inactive.

Turning to `Cc1cc(C)n2nc(N)c(N=Nc3ccccc3)c2n1`, the call was inactive.

On to `CCSc1nc2ccccc2c(=O)[nH]1`, for which the outcome was inactive.

For `CN(C)C(=O)CSc1nc2ccccc2c(=O)[nH]1`, the molecule was called inactive.

On to `COc1ccc(NC(=O)CSc2nc3ccccc3c(=O)[nH]2)cc1`, for which the call was inactive.

As for `CC(C)CCNC(=O)CSc1nc2ccccc2c(=O)[nH]1`, the call was inactive.

As for `CC1CCN(C(=O)CSc2nc3ccccc3c(=O)[nH]2)CC1`, the molecule was classed as inactive.

For the molecule `CCOC1OC(=O)C(Cl)=C1Nc1ccccc1C` (stereo not given), the outcome was inactive.

On to `COc1cccc(NC(=O)CSc2nc3c(c(=O)[nH]2)CCC3)c1`, for which the result was inactive.

Turning to `O=C(CSc1nc2ccccc2c(=O)[nH]1)N1CCOCC1`, the result was inactive.

In the case of `CC[N+](C)(CC)CCCCOc1ccc2c(c1)C(=O)c1cc(OCCCC[N+](C)(CC)CC)ccc1-2`, the call was inactive.
